Measured values published in PubChem BioAssay AID1850 (Southern Research Specialized Biocontainment Screening …, 2009).
In all, about 310,000 compounds went through this assay and about 1,000 (0.32%) were called active. A selection follows. Potency and affinity values are given separately. Unmarked numbers belong to inactive results. The rule behind the calls is not given here.

assay: PhoP regulon inhibitors, Salmonella typhi PhoP promoter GFP reporter, confirmatory (AID 1850); settings: fluorescence, 4 h, at 50 µM, hits give high values;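 note: 0% = induced wells with vehicle and 100% = uninduced wells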

SMILES | inhibition [%]
C/C(CC(=O)Nc1ccccc1C(F)(F)F)=N\NC(=O)c1cnccn1 | -1.08
CCCn1c(O)c(N=NC(=O)CNC(=O)Cc2ccc(OC)cc2)c2ccccc21 | -19.2
CCCN(CCC)S(=O)(=O)c1cccc(C(=O)N=c2sccn2C)c1 | -5.43
Cc1cccc(NC(=O)c2cc([N+](=O)[O-])ccc2Cl)c1O | -4.69
CCOc1cc(C(=O)Nc2ccc3c(c2)OCO3)ccc1OCCOc1ccccc1Cl | -0.32
Cc1ccc2nc3c(c(Nc4cccc(O)c4)c2c1)CCC3 | 7.27
CC(=O)c1cccc(Nc2c3c(nc4ccccc24)CCC3)c1 | 12.8
O=C(Cc1ccsc1)Nc1cc(F)ccc1F | 3.38
O=C(COc1ccc(S(=O)(=O)N2CCCCC2)cc1Cl)N1CCOCC1 | -6.77
COc1ccc(Cl)cc1NC(=O)C1CC(=O)N(C2CCCCC2)C1 (configuration not stated) | -8.7
O=C(COC(=O)c1ccc(Br)o1)NCCNC(=O)COC(=O)c1ccc(Br)o1 | -1.54
Cc1cc(C(=O)N2CCC(Cc3ccccc3)CC2)c(C)o1 | -3.49
CCc1ccc(NC2=NCCCS2)cc1 | 39.5
CCOc1ccc(NC2=NCCCS2)cc1 | -2.96
COC(=O)[C@@H](N)CCCN=C(N)N[N+](=O)[O-] | -16.2
CCCCC(CC)COC(=O)c1ccccc1C(=O)OCC(CC)CCCC (configuration not stated) | -4.54
CCOc1ccc(OCCSc2nc(N)cc(=O)[nH]2)cc1 | 12.9
C=CCNC(=O)c1cc2cccc(OC)c2oc1=O | -9.75
COCC(=O)NNS(=O)(=O)c1ccccc1[N+](=O)[O-] | 0.41
CC1CCCN(C(=S)NCc2ccccc2)C1 (configuration not stated) | -5.12
CC1CCN(c2c(NCC3CCC(C(=O)NCc4ccccc4)CC3)c(=O)c2=O)CC1 (configuration not stated) | -9.12
O=S(=O)(c1ccc(F)c(F)c1F)N1CCN(C(=S)NC2CC3CCC2C3)CC1 (configuration not stated) | 3.26
COc1ccc(-c2noc(N3CCCC(C(=O)Nc4ccccc4F)C3)n2)cc1 (configuration not stated) | 4.79
Cc1c(-n2cc(C(=O)O)c(=O)c3cc(F)c(N4CCCC(O)C4)c(F)c32)c(=O)n(-c2ccccc2)n1C (configuration not stated) | 2.49
S=C(NC1CC2CCC1C2)N1CCN(c2cccc(Cl)c2)CC1 (configuration not stated) | 15.8

SMILES | inhibition [%]
Cc1ccccc1N1C(=O)c2sc3nc4c(c(=O)n3c2C1=O)CCC4 | 0.93
O=C(OCCN=C1NS(=O)(=O)c2ccccc21)c1ccco1 | 5.3
O=C(c1cccc(S(=O)(=O)N2CCCC2)c1)N1CCN(c2ccccc2F)CC1 | -7.17
O=C(CSc1nc2[nH]ncc2c(=O)n1-c1ccc(Cl)c(Cl)c1)NCc1ccccc1Cl | -3.93
C/C(=N\NC(=O)c1cccnc1)c1ccccc1 | -2.72
CC(=O)Nc1ccc(S(=O)(=O)NCC2CCC(C(=O)NCCCN3CCCC3=O)CC2)cc1 (configuration not stated) | -3.51
COc1ccc(S(=O)(=O)N2CCc3ccccc32)cc1C(=O)O | 0.91
O=C(NCc1cccnc1)c1cc(Sc2ccc(F)cc2F)nc2ccccc12 | -9.05
COc1ccc(CC(=O)NNC(=S)NC(=O)c2cccnc2)cc1 | 9.02
Cc1n[nH]c(C)c1CCNC(=O)C1CCC(=O)N(CCc2cccc(F)c2)C1 (configuration not stated) | -2.89
CCn1cc(C(=O)O)c(=O)c2cnc(N3CCN(C(=S)Nc4ccc(F)cc4)CC3)nc21 | -5.98
COC(=O)CC1C(=O)NCCN1C(=S)Nc1ccc(F)cc1 (configuration not stated) | 4.44
COC(=O)C(C)NC(=S)N1CC2C[C@@H](C1)Cn1c2cccc1=O (some centres not stated) | 3.1
COC(=O)C1=C(N)Oc2cc(N(C)C)ccc2C1c1ccccc1OC (configuration not stated) | -7.55
Cc1ccc(CNC(=O)CSCc2ccccc2F)cc1 | 3.95
Cc1ccccc1N1CC(C(=O)NC2CCCC2)CC1=O (configuration not stated) | -18.4
CCCNC(=O)COc1coc(CN2CCN(c3cccc(Cl)c3)CC2)cc1=O | 9.58
Cc1c(NC(=O)c2nn3c(c2Br)NC(c2ccccc2)CC3C(F)(F)F)c(=O)n(-c2ccccc2)n1C (configuration not stated) | -3.46
OC1CCCN(Cc2cccc3ccccc23)C1 (configuration not stated) | -1.87
c1cc2ccc3ccc(CN4CCOCC4)c4ccc(c1)c2c34 | -8.34
Cc1nnc(NC(=O)CCSc2ccc(Cl)cc2)s1 | -3
CC(C)c1ccc2c(c1)C(N1CCN(C)CC1)Cc1cccnc1S2 (configuration not stated) | 15.7
CSc1ccc2c(c1)C(N1CCN(C)CC1)Cc1ccccc1S2 (configuration not stated) | 12.9
COCCCN1CCN(C2Cc3ccccc3Sc3ccc(Cl)cc32)CC1 (configuration not stated) | 1.9
COc1ccc2c(c1)CC(N1CCN(C)CC1)c1cc(OC)ccc1S2 (configuration not stated) | 21.4

SMILES | inhibition [%]
CN1CCN(CCOC2Cc3ccccc3Sc3ccc(Cl)cc32)CC1 (configuration not stated) | -19.4
Fc1ccc2c(c1)Sc1ccc(Cl)cc1CC2N1CCN(CCC2OCCO2)CC1 (configuration not stated) | 12.3
Cc1cc(C)c(C(=O)/C=C/c2cccc3ccccc23)c(=O)[nH]1 | -11.9
CCn1c(=O)cc(SCC(=O)N2CCOCC2)c2ccccc21 | 0.81
Cc1cccc(OCCc2c(C)[nH]c(=S)[nH]c2=O)c1 | -1.55
NC(=O)CSc1nnc(Cn2c(=O)sc3ccccc32)n1CCc1ccccc1 | 1.95
COc1cccc(NC(=O)CCCCCN2C(=O)[C@@H]3Cc4ccccc4CN3C2=O)c1 | 6.78
CCN1C(=O)CSC1=Nc1ccc(OC)cc1 | -7.25
COc1cc(OC)c(OC)cc1CNCCNC(=O)c1nonc1N | 6.25
CN1CCN(C2Cc3ccc(F)cc3Sc3cc(F)c(Cl)cc32)CC1 (configuration not stated) | 8.23
CCOC(=O)c1cccnc1NC(=O)c1ccccc1 | -7.33
COc1ccccc1C(=O)NC(C(=O)NCCc1nc2ccccc2[nH]1)=C(C)C | -1.36
OCCCCCNc1ncnc2ccccc12 | 2.05
O=c1c2[nH]c3ccccc3c2ncn1CCC1=CCCCC1 | -7.17
CC(C)OCCCNc1ncnc2c1[nH]c1ccccc12 | 11.2
COCCNc1ncnc2c1[nH]c1ccccc12 | 8.5
COc1ccc(CNc2ncnc3c2[nH]c2cc(OC)c(OC)cc23)cc1 | 3.65
CCOCCCNc1ncnc2c1[nH]c1ccccc12 | 0.37
CCN(CC)CCCNc1ncnc2ccccc12 | 0.53
OCCCNc1ncnc2c1[nH]c1ccccc12 | 2.26
COc1cc([N+](=O)[O-])cc(/C=N/NC(=O)c2cc(-c3ccccc3)nc3ccccc23)c1O | -2.11
O=C(CCC(=O)c1ccc(F)cc1)NC1CCCN(Cc2ccccc2F)C1 (configuration not stated) | -3.89
O=C(c1cc(Br)ccc1Cl)N1CCCC1 | 6
Cc1ccc(NS(=O)(=O)c2ccc(C(=O)NCC(c3ccco3)N(C)C)cc2)cc1 (configuration not stated) | -2.21
CCOC(=O)C1=C(O)c2ccccc2C(=O)/C1=C\c1ccc(CC)cc1 | -9.78

SMILES | inhibition [%]
CCCc1ccc(/C=C2\C(=O)c3ccccc3C(O)=C2C(=O)OCC)cc1 | -2.52
Nc1ccc(C(=O)Oc2ccc([N+](=O)[O-])cc2)c(O)c1 | -25
N#CCC(=O)Nc1ccc(C(=O)OCC(=O)Nc2ccccc2Sc2ccccc2)cc1 | -5.37
Cc1ccccc1OCC(O)CN1CCN(c2ccc(Cl)cc2)CC1 (configuration not stated) | 6.16
CNNC(=S)Nc1cccc(C(F)(F)F)c1 | 6.82
Nc1ccc2c(c1)N1CCN=C1S2 | -12.9
O=C(CC1SC2=NCCN2C1=O)Nc1ccc(Cl)cc1 (configuration not stated) | -0.31
Cc1ccc(O)c(-c2cc(C(F)(F)C(F)F)[nH]n2)c1 | -3.16
FC(F)C(F)(F)c1cc(-c2ccccc2)n[nH]1 | 5.29
O=c1nc(-c2ccccc2)n(-c2ccc(Cl)cc2)[nH]1 | -11
Cc1ccc(OCCC(=O)Nc2ccc(S(=O)(=O)Nc3cc(C)nc(C)n3)cc2)cc1 | -3.66
O=C(N/N=C/c1ccc([N+](=O)[O-])s1)c1ccncc1 | -1.03
COC(=O)N/N=C/c1ccc([N+](=O)[O-])s1 | -3.8
Cn1c(SCC(=O)N/N=C/c2ccc([N+](=O)[O-])s2)nnc1-c1ccccc1 | 17.5
O=C(N/N=C\c1ccc([N+](=O)[O-])s1)c1cncc(Br)c1 | -10.5
Cc1ccc(C(=O)N/N=C\c2cccs2)cn1 | -3.85
Cc1cc(C(=O)N/N=C/c2ccc([N+](=O)[O-])s2)n[nH]1 | 21.5
Cc1ccc(C(=O)N/N=C/c2ccc([N+](=O)[O-])s2)cc1 | -14.9
Cn1c(SCC(=O)N/N=C/c2cc([N+](=O)[O-])ccc2O)nnc1-c1ccccc1 | 2.1
O=C(Nc1ccc2c(c1)CCC2)c1ccc(Cl)nc1 | 8.38
COC/C=C/C1=CC2=CC(=O)C(C)(OC(=O)c3cnc4ccccc4n3)C(=O)C2=CN1c1cccc(C#N)c1 (configuration not stated) | 0.42
O=C(CSc1nccc(=O)[nH]1)N1CCOCC1 | -10
